Measured values published in PubChem BioAssay (NCI).
About 79,000 compounds went through this panel and 15% of them were active in at least one assay; those are over-represented in the sample as a whole. A number with no mark means an inactive call. Calls of active or inactive are those of the source. Rule as the data show it: active = growth inhibition above about 70%; inactive = the rest.

Columns and labels:
[1] = NCI Yeast Anticancer Drug Screen. Data for the rad50 strain (AID 155);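 also: 0% = growth of vehicle-only cultures of the same strain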; conditions: S. cerevisiae rad50 strain growth inhibition; at 50.0 µM; active compounds read high
Procedure, shortened: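 Growth of the mutant yeast was measured after compound exposure and referenced to vehicle-treated cultures.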

[2] = NCI Yeast Anticancer Drug Screen. Data for the mec2-1 strain (AID 157); conditions: S. cerevisiae mec2-1 strain, at 50.0 µM, active compounds read high
Procedure, shortened: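 Cells of the genetically defined mec2-1 yeast strain are incubated with test compound. Inhibition of growth is calculated against vehicle-treated controls.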

[3] = NCI Yeast Anticancer Drug Screen. Data for the sgs1 mgt1 strain (AID 161);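 also: 0% = growth of cultures given vehicle only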; conditions: S. cerevisiae sgs1 mgt1 strain, at 50.0 µM, active compounds read high
Procedure, shortened: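 Inhibition of yeast growth, normalised to vehicle-treated controls, is reported for a strain bearing genetic alterations in DNA damage repair.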

[4] = NCI Yeast Anticancer Drug Screen. Data for the cln2 rad14 strain (AID 165);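 also: 0% = growth equal to vehicle treated cultures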; conditions: S. cerevisiae cln2 rad14 strain, at 50.0 µM, active compounds read high
Procedure, shortened: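 The screen exposed genetically defined yeast (cln2 rad14) to test compounds and scored growth inhibition relative to vehicle-treated controls.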

[5] = NCI Yeast Anticancer Drug Screen. Data for the bub3 strain (AID 167); conditions: S. cerevisiae bub3 mutant strain, at 50.0 µM, active compounds read high
Procedure, shortened: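 Whole-cell yeast assay. The mutant strain was incubated with compounds, and growth inhibition was determined by comparison with vehicle-treated cells.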

[6] = NCI Yeast Anticancer Drug Screen. Data for the mlh1 rad18 strain (AID 175); conditions: S. cerevisiae mlh1 rad18 strain growth inhibition; at 50.0 µM; active compounds read high
Procedure, shortened: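 Compound-treated yeast growth, normalised to vehicle controls. Strain bears defined DNA repair mutations.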

Row | Structure (SMILES) | growth inhibition [1] | growth inhibition [2] | growth inhibition [3] | growth inhibition [4] | growth inhibition [5] | growth inhibition [6]
1 | CCCS(=O)(=O)N(CC)CC | -0.4% | -10.8% | -1.9% | -27.5% | -5.65% | -15.4%
2 | O=P(CCc1ccccc1)(OCCCl)OCCCl | 10.2% | 2.15% | 3.85% | 14.3% | 6.5% | -5%
3 | CCCn1c(=O)n(C)c(=O)c2c1ncn2C | -5.15% | -2.25% | 13.2% | -28.1% | 4.1% | 13.5%
4 | COc1ccc(N2NC(c3ccccc3)(c3ccccc3)C(C)C2=O)cc1 (stereo not drawn) | 48.2% | 17.1% | 40.4% | 5.2% | 51.2% | 40.1%
5 | N#Cc1cccc(CC(O)(c2ccccc2)c2ccccc2)c1 | 19.6% | 19.9% | 5.1% | 11% | 20.5% | 18.4%
6 | CC(COC(=O)c1ccc(N)cc1)NC1CCCCC1 (stereo not drawn) | -8.2% | 1.1% | 19.6% | 13.7% | -2.25% | -16.6%
7 | Oc1ccccc1CNCCNCc1ccccc1O | -12.2% | -14.1% | 1.6% | 17.6% | -4.5% | -36.2%
8 | CCCC(C)C(=O)OC1CCCCC1C (stereo not drawn) | -0.95% | 4.25% | -7.85% | -45.6% | 8.1% | 0.6%
9 | Cc1ccc(OC(=O)c2ccccc2)cc1CC(Cl)(Cl)Cl | -0.75% | -6% | -9.3% | -19.3% | 2.8% | -14.3%
10 | CC(C)(Br)C(=O)N1CCN(C(c2ccccc2)c2ccccc2)CC1 | 3.15% | 8.2% | 2.3% | -0.15% | -0.3% | 14.7%
11 | CC(=O)Oc1cc2c(cc1Cc1ccc3c(c1)OCO3)OCO2 | -18.6% | -17.2% | -7% | -6.2% | 15.9% | -14.5%
12 | CCCC(=O)OCc1ccc(Cl)c(Cl)c1 | 21.6% | 16% | 9.45% | 8% | 9.15% | -3.85%
13 | O=C(CCc1ccc(O)c(O)c1)NCCc1cc(O)cc(O)c1 | 23.1% | -23.9% | -26.8% | -4.95% | -42.5% | -52.5%
14 | Cc1ccc(S(=O)(=O)OC2C(OC(=O)c3ccccc3)OCC(O)C2O)cc1 (stereo not drawn) | 23.6% | 2.45% | 6.1% | -11.8% | 6.5% | 3.35%
15 | O=C(O)CCC(=O)Nc1cccc(C(F)(F)F)c1 | -5.9% | 3.4% | -3.15% | -0.55% | 15.2% | 4.3%
16 | c1ccc(Cc2[nH]nc(-c3ccccc3)c2N=Nc2ccccc2)cc1 | 5.55% | -34.9% | 2.65% | -16.4% | 8.45% | -6.1%
17 | Cc1ccc(C2(C#N)CCCC2)cc1 | 5.55% | -1% | 12% | 3.85% | 15.6% | 4.7%
18 | CCOC(=O)CNC1C(NC(C)=O)C(OC)OC2COC(c3ccccc3)OC21 (stereo not drawn) | -7.7% | 6.6% | 6.7% | -12.3% | -0.75% | -2.4%
19 | CC(O)CC1CC(=O)CCC1=O (stereo not drawn) | 0.35% | -18.1% | -10.7% | -29.2% | -5.85% | 8.3%

Row | Structure (SMILES) | growth inhibition [1] | growth inhibition [2] | growth inhibition [3] | growth inhibition [4] | growth inhibition [5] | growth inhibition [6]
20 | O=C1CSC(=S)N1c1ccccc1 | 2.2% | -3.8% | -3.6% | -4.75% | 0.8% | 2.9%
21 | O=C(Nc1ccccc1)C1C2C=CC(C2)C1C(=O)Nc1ccccc1 (stereo not drawn) | 0.2% | 27.9% | 5.05% | -11.7% | 21.4% | -8.25%
22 | COc1ccc(-c2c3c(n(C4OC(COC(C)=O)C(OC(C)=O)C(OC(C)=O)C4OC(C)=O)c(=S)c2C#N)CCCC3)cc1 (stereo not drawn) | -17.9% | -13.2% | 3.4% | 2.05% | -1.95% | -5%
23 | CC(Cc1ccco1)C(=O)O (stereo not drawn) | 9.2% | 15.4% | -0.3% | -14% | 1.9% | -11.2%
24 | N#CC1(c2nc3ccccc3o2)C(=O)C(=O)N(C2C3CC4CC(C3)CC2C4)C(=O)C1=O (stereo not drawn) | -8.65% | 6.05% | -39.1% | 16.2% | -5.75% | -9.35%
25 | O=C1C(Br)=C(Br)C(=O)C2=C1C1c3ccccc3C2c2ccccc21 | 98.5% (active) | 98.2% (active) | 97.8% (active) | 97% (active) | 98.2% (active) | 97.8% (active)
26 | COCCCNC1=C(C#N)C(=O)NC(c2cccc([N+](=O)[O-])c2)S1 (stereo not drawn) | -9.7% | -27.4% | 1.75% | 7.85% | -9.8% | -32.7%
27 | C/C(Cc1cccc2ccccc12)=N/NC(N)=O | 2.35% | -27.8% | -19.1% | -8% | -12.1% | -8.45%
28 | CN(C)CCC(/C=C/c1ccccc1)=N\Nc1ccccc1 | 19.6% | -14.9% | -11.9% | 5.5% | -12.8% | 36.5%
29 | CC1=NC=C(O)c2ccccc2O1 | 24.4% | 12.4% | 26.8% | 15.6% | 14.9% | 21.4%
30 | O=[N+]([O-])c1nccn1CC(O)CN1CCCCC1 (stereo not drawn) | 5.95% | -1.15% | 16.8% | -4.85% | -7.85% | 18.9%
31 | Cc1ccc(-n2[nH]nc(C#N)c2=O)cc1 | -6.75% | -20.6% | -23.9% | -1.25% | -27.1% | 5.65%
32 | N#CCc1n[nH]c(Cc2ccccc2)n1 | 2.35% | 6.6% | 3.9% | 7.6% | 0.8% | 12.4%
33 | Cc1nc2c(cc1C(=O)N/N=C/c1ccc([N+](=O)[O-])cc1)c(=O)n(C)c(=O)n2C | -33.4% | -21.8% | -11.9% | -5.75% | -50.9% | 18.1%
34 | O=C(NO)C(=O)NO | -0.65% | -2.95% | -1.9% | -19.4% | -20% | -16.8%
35 | COc1ccc(C2(C)OC(=O)c3ccccc32)c2ccccc12 (stereo not drawn) | 71% (active) | 49.9% | 46.3% | 39.2% | 73.2% (active) | 65.7%
36 | Cc1ccccc1N=Nc1c(-c2ccccc2)nn(C(N)=S)c1-c1ccccc1 | 36.2% | 7.2% | 24.1% | 4.05% | 0.95% | 19%
37 | CCn1c(C)nc([N+](=O)[O-])c1Sc1ncn[nH]1 | 10.2% | -10.3% | 11.2% | 5.1% | -7.05% | -59.7%
38 | CC(N=C(N)N)C(=O)O (stereo not drawn) | -11.9% | 9.1% | 0.15% | -12.5% | 5.3% | 14%
